The whole screen tested about 340,000 compounds, of which about 1,000 (0.29%) were called active. No stated cut-off is given here; in the data, inconclusive means inhibition above about 29% without an active follow-up result; inactive means below that. Only a sample is shown. Measured potencies and affinities stand elsewhere.
molecular target: Genome polyprotein (Dengue virus type 2 (strain 16681-PDK53)) (UniProt P29991); test: flavivirus cap methylation enzyme inhibition – biochemical, confirmation dose response, primary screen (AID 588689); conditions: Dengue-2 NS5 methyltransferase capping enzyme assay, at 25 µM, stronger effect = higher value

inhibition, inactive:
O=C(NC1CC1)C1=C[C@@H](c2csc3ccccc23)C[C@@H](OCc2ccc(CO)cc2)O1 -6.54%, O=C(COC(=O)C1CC2CCCC(C1)C2=O)Nc1nc(-c2ccc(F)c(F)c2)cs1 (configuration not stated) 11%, CN(C)C(=O)c1ccc(NC(=O)c2cccc(S(=O)(=O)N3CCCc4ccccc43)c2)cc1 4.32%, CC(NC(=O)c1cccnc1)C(c1cccs1)N1CCOCC1 (configuration not stated) 0%, CSc1cccc(NC(=O)C2CCN(S(=O)(=O)c3cnc[nH]3)CC2)c1 -4.39%, COc1cccc(CNC(=O)c2cccc(NC(=O)C3=C(C)OCCS3)c2)c1 -1.39%, O=C(Nc1cccc([N+](=O)[O-])c1)N1CCCCCC1 -0.65%, CC(C)OCCCNC(=O)c1ccc(NS(C)(=O)=O)cc1 0%, Cc1cc(C)c(C(=O)c2ccccc2)c(C)c1 -9.32%, O=S(=O)(c1ccccc1)N1CCC2(CC1)CO2 -6.64%, O=C1/C(=C/c2cccnc2)SC(=S)N1NS(=O)(=O)c1ccccc1 5.88%, CCN1C[C@@H]2[C@@H]3C(=O)N(C)C(=O)[C@@H]3[C@](Cc3ccccc3)(C1=O)N2C(=O)c1ccccc1 1.65%, CC(=O)C1=C(O)C(=O)N(c2ccc(C)cc2)C1c1ccc([N+](=O)[O-])cc1 (configuration not stated) 2.73%, COc1cc(CN2CCCCCC2)c([N+](=O)[O-])cc1OC 0%, COc1ccc(Cl)cc1NC(=O)CN(C)C(=O)c1ccc(OCc2ccccc2)c(OC)c1 -1.46%, CN1CCN(C(=O)CCN2C(=O)/C(=C\c3ccc(Cl)cc3Cl)SC2=S)CC1 0%, O=C(CCCN1C(=O)/C(=C/c2ccccc2Cl)SC1=S)NNC(=O)c1ccc(Cl)cc1 28.1%, O=C(CCCN1C(=O)/C(=C/c2ccccc2Cl)SC1=S)NNC(=O)c1ccc(Cl)cc1Cl 3.09%, O=C(COc1ccc(Cl)cc1Cl)NN1C(=O)/C(=C\c2ccc(Cl)cc2)SC1=S 0%, O=S(=O)(c1ccc(Cl)cc1)n1c(Cc2ccccc2)nc2ccccc21 -6.41%, CC(C)N(CC#CCC(O)(c1ccccc1)c1ccccc1)C(C)C -5.16%, Cc1ccc(Cl)cc1NC(=O)CN1C(=O)NC2(CCCCCC2)C1=O 3%, COCCNC(=O)CCn1nc(-c2ccc(C)cc2)c2ccccc2c1=O -3.27%, NC(=O)c1sc2cc(C(F)(F)F)cnc2c1-c1ccccc1 1.48%, NC(=O)CC(NC(=O)c1ccccc1)c1ccc(NCCCN2CCCC2=O)c([N+](=O)[O-])c1 (configuration not stated) -0.79%, CO[C@H]1/C=C/O[C@@]2(C)Oc3c(C)c(O)c4c(O)c(c(C=NN5CCN(C)CC5)c(O)c4c3C2=O)NC(=O)/C(C)=C\C=C\[C@H](C)[C@H](O)[C@@H](C)[C@@H](O)[C@@H](C)[C@H](OC(C)=O)[C@@H]1C 6.59%, CO[C@H]1C=CO[C@@]2(C)Oc3c(C)c(O)c4c(O)c(c(C=NN5CCN(C)CC5)c(O)c4c3C2=O)NC(=O)C(C)=CC=C[C@H](C)[C@H](O)[C@@H](C)[C@@H](O)[C@@H](C)[C@H](OC(C)=O)[C@@H]1C -3.66%, C=CCOc1ccc(/C=N/NC(=O)C(C)Sc2ccccn2)cc1OC (configuration not stated) -7.22%, Cc1ccc(S(=O)(=O)N(C)C)cc1NC(=O)COC(=O)C1(c2ccccc2)CC1 -4.44%, O=[N+]([O-])c1ccccc1S(=O)(=O)Nc1ccc(S(=O)(=O)Nc2nccs2)cc1 3.56%, O=[N+]([O-])c1cccc(S(=O)(=O)Nc2ccc(S(=O)(=O)Nc3nccs3)cc2)c1 -3.24%, C/C(=N\NC(=O)c1cc(C)nc2ccccc12)c1ccccn1 -2.29%, CC(=O)NC1=NN(C(C)=O)C(c2ccc(C(C)C)cc2)S1 (configuration not stated) 0.65%, O=C(O)CSc1cc(C(=O)c2ccccc2O)cn2c(=O)c3c(-c4ccccc4)csc3nc12 36.4%, COc1ccc(O)c(C(=O)c2cc(SCC(=O)O)c3nc4sc5c(c4c(=O)n3c2)CCCC5)c1 69.1%, CCc1cc(C(=O)N(Cc2ccccc2)c2c(N)n(CCOC)c(=O)[nH]c2=O)sc1C -5.81%, CC(/C=C1\SC(=S)N(NC(=O)c2ccccc2C)C1=O)=C\c1ccccc1 2.21%, CC(/C=C1\SC(=S)N(NC(=O)c2ccc(C)cc2)C1=O)=C\c1ccccc1 -6.45%, CC(/C=C1\SC(=S)N(NC(=O)c2cccc(O)c2)C1=O)=C\c1ccccc1 -2.56%, CC(/C=C1\SC(=S)N(NC(=O)c2ccc(O)cc2)C1=O)=C\c1ccccc1 2.55%, COc1ccc([C@H]2/C=C\CN(S(=O)(=O)c3ccc(C)cc3)[C@@H](C)C(=O)N2Cc2ccc(F)cc2)cc1 -6.14%, CC1CCCCN1CCCNC(=O)CN1C(=O)CSc2ccc(S(=O)(=O)N3CCOCC3)cc21 (configuration not stated) 0.89%, Cc1ccnc(SCC(=O)N2CCC(C(N)=O)CC2)n1 5.18%, O=C1CSCC(=O)N1Cc1ccc(Cl)c(Cl)c1 1.96%, CCC(Oc1ccccc1)C(=O)NCCOC (configuration not stated) -3.68%, CCOC(=O)c1c(/N=C/c2cccc([N+](=O)[O-])c2O)sc2c1CCC2 25.2%, CCOC(=O)c1c(/N=C/c2cc(OC)cc([N+](=O)[O-])c2O)sc(C)c1C -0.36%, O=C(CCC(=O)c1ccc(F)cc1)Nc1cc(Cl)cc(Cl)c1 -2.06%, CCOC(=O)c1ccc(CC(=O)c2ccc(O)cc2O)o1 -4.07%, CCCc1cc(C(=O)Cc2ccc(C(=O)OCC)o2)c(O)cc1O -23.9%, O=C(O)c1ccc(N/N=C/c2cn(Cc3ccc(F)cc3)c3ccccc23)cc1 9.41%, Nc1ccc(C(=O)N/N=C/c2cn(Cc3ccccc3F)c3ccccc23)cc1 -1.3%

Reference: PubChem BioAssay AID588689 (Southern Research Specialized Biocontainment Screening …, 2011)
